# Reference: publication PMC7862700, “An all-to-all approach to the identification of sequence-specific readers for epigenetic DNA modifications on cytosine”
# Key:
# Experiment in all cases: DAPPL (digital affinity profiling via proximity ligation, sequencing); 10 mM Tris-HCl pH 7.5, 50 mM NaCl, 1 mM DTT, 4% glycerol, room temperature, 30 min; GST-TFs on glutathione beads, 16-mer random dsDNA library, 0.1% formaldehyde crosslink after washing; high values mean tight binding
# FEV = biological target: T1, FEV (Homo sapiens, UniProt Q99581 1-238); settings: protein: recombinant; tags: N-terminal GST; dsDNA, one strand shown
# T1 sequence: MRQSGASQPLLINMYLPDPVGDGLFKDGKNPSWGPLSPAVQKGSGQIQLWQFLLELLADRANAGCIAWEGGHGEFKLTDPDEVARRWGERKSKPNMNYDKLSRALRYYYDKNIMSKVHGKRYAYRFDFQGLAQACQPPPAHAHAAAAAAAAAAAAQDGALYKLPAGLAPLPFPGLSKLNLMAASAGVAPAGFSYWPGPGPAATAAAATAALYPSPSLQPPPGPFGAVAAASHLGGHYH
# Method in brief: (§1)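 Human transcription factors fused to GST were expressed in yeast, captured on glutathione beads, given DNA barcodes and pooled with a GST-only negative control. Pools were incubated with 200 nmole of a 16-mer random double-stranded DNA library in Tris/NaCl/DTT/glycerol buffer at room temperature for 30 min. They were then washed, crosslinked with 0.1% formaldehyde, proximity-ligated (BsaI/T4 ligase, 1 h, 37 °C), PCR-amplified and sequenced on an Illumina NextSeq500. Binding signal is each 6-mer's read frequency for a factor divided by its frequency for the GST control.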
# ETV5 = ETV5 (Homo sapiens, UniProt P41161 1-510); settings: protein: recombinant; tags: N-terminal GST; dsDNA, one strand shown
# Chain of ETV5 (P41161 whole entry): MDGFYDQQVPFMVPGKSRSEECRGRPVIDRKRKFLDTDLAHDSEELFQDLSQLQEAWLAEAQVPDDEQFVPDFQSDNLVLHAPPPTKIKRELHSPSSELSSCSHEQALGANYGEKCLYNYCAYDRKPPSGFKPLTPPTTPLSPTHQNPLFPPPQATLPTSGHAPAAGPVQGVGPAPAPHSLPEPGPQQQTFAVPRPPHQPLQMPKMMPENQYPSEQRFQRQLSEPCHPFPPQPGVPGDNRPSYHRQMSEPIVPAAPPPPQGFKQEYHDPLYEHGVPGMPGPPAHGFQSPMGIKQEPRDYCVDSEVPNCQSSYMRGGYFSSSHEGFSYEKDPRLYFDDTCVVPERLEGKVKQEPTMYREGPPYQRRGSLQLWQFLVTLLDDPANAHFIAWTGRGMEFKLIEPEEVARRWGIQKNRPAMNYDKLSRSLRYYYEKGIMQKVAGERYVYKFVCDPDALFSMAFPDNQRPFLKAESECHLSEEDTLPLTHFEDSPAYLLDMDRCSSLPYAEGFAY
# Method in brief: as §1
# HSF1 = HSF1 (Homo sapiens, UniProt Q00613 1-529); settings: protein: recombinant; tags: N-terminal GST; chain copies: 3; dsDNA, one strand shown
# Chain of HSF1 (Q00613 whole entry): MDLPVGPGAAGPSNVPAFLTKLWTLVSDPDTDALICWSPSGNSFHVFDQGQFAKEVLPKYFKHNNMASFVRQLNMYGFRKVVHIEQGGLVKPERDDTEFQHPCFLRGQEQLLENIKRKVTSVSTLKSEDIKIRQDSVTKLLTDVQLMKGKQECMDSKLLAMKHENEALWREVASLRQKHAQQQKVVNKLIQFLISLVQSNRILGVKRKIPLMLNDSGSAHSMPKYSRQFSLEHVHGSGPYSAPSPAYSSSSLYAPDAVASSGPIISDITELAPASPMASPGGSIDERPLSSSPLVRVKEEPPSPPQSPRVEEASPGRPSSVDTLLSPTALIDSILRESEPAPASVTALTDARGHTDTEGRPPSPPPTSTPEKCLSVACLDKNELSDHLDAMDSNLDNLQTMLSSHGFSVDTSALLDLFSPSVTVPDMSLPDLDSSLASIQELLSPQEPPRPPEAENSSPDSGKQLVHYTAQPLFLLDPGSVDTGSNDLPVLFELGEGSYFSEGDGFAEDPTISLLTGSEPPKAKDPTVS
# Method in brief: as §1
# SPIC = biological target: T2, SPIC (Homo sapiens, UniProt Q8N5J4 1-248); settings: protein: recombinant; tags: N-terminal GST; dsDNA, one strand shown
# T2 sequence: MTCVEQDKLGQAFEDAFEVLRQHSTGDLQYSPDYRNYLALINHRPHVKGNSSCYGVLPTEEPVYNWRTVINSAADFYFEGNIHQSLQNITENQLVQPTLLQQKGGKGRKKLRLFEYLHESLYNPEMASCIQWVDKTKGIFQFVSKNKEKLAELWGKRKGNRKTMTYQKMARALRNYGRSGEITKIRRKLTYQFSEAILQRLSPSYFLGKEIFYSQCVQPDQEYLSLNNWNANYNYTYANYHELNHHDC
# Method in brief: as §1
# ELF4 = ELF4 (Homo sapiens, UniProt Q99607 1-663); settings: protein: recombinant; tags: N-terminal GST; dsDNA, one strand shown
# Chain of ELF4 (Q99607 whole entry): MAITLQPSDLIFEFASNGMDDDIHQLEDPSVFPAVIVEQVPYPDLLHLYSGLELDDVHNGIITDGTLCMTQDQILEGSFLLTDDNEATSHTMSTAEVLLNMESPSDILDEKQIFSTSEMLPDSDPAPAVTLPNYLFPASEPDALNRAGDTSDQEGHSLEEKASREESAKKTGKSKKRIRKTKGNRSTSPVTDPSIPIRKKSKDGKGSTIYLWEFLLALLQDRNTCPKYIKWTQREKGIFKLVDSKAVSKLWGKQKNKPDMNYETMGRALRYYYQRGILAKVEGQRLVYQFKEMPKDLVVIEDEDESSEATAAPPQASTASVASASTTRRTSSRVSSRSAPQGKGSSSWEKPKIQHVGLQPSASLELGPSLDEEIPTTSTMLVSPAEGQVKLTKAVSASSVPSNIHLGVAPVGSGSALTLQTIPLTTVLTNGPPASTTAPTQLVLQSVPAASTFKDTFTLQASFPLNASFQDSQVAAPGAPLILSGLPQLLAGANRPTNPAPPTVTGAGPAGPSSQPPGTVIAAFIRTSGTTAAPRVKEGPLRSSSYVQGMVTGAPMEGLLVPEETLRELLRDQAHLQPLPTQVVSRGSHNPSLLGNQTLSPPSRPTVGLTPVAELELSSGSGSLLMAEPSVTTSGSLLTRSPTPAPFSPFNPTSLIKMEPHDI
# Method in brief: as §1
# ELK4 = biological target: T3, ELK4 (Homo sapiens, UniProt P28324-2 1-405); settings: protein: recombinant; tags: N-terminal GST; dsDNA, one strand shown
# T3 sequence: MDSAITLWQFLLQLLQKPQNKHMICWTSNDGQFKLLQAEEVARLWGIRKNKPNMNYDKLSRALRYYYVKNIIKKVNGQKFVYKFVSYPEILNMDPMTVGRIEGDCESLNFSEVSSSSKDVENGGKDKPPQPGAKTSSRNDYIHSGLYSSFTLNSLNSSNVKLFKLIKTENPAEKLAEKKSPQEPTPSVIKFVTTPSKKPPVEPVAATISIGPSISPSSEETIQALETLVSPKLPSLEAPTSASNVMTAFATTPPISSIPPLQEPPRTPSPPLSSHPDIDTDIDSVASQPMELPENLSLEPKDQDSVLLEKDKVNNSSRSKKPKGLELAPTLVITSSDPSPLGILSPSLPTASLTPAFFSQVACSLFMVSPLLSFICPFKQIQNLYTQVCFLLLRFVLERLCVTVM
# Method in brief: as §1
# ETV2 = biological target: T4, ETV2 (Homo sapiens, UniProt O00321 1-342); settings: protein: recombinant; tags: N-terminal GST; dsDNA, one strand shown
# T4 sequence: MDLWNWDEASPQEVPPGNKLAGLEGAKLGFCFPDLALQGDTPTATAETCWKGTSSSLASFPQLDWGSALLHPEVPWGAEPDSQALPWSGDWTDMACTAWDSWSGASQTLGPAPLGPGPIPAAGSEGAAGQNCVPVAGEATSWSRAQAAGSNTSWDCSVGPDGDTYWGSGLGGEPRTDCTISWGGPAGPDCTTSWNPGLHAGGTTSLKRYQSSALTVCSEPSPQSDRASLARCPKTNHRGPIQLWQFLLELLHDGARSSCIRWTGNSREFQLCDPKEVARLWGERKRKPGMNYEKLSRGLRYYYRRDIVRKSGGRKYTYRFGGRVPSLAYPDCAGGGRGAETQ
# Method in brief: as §1
# ELF3 = biological target: T5, ELF3 (Homo sapiens, UniProt P78545 1-371); settings: protein: recombinant; tags: N-terminal GST; dsDNA, one strand shown
# T5 sequence: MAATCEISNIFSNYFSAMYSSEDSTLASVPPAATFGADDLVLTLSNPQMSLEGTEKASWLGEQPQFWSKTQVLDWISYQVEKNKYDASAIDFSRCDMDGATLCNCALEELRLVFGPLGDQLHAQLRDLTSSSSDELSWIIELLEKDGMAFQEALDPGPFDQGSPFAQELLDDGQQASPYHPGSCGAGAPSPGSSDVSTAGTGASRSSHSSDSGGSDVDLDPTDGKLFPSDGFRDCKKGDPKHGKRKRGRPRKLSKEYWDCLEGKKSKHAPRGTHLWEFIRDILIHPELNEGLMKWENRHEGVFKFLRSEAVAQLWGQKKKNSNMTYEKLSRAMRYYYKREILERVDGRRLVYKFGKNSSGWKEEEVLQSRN
# Method in brief: as §1
# CRX = CRX (Homo sapiens, UniProt O43186 1-299); settings: protein: recombinant; tags: N-terminal GST; dsDNA, one strand shown
# Chain of CRX (O43186 whole entry): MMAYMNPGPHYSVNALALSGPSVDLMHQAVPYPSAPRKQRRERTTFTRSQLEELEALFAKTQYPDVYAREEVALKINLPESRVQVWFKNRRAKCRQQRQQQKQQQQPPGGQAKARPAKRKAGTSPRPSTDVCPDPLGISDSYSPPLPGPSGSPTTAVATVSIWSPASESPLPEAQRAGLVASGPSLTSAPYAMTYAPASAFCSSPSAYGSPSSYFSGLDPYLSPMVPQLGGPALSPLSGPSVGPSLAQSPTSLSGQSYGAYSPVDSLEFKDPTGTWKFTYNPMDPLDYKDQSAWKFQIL
# Method in brief: as §1
# ETV1 = ETV1 (Homo sapiens, UniProt P50549 1-477); settings: protein: recombinant; tags: N-terminal GST; dsDNA, one strand shown
# Chain of ETV1 (P50549 whole entry): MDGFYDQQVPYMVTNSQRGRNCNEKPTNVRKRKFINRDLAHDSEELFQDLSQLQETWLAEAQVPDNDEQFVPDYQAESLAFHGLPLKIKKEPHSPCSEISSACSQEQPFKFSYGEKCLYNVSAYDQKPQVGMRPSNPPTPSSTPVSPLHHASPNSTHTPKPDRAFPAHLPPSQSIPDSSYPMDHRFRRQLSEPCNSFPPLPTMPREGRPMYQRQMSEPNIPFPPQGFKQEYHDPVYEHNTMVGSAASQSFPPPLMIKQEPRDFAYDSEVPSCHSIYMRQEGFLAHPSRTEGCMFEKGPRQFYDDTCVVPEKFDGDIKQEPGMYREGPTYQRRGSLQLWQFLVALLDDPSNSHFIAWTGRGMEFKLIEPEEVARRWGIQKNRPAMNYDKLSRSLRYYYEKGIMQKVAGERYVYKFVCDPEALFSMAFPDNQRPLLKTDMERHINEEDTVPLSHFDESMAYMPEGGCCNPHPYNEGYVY
# Method in brief: as §1
# ERF = biological target: T6, ERF (Homo sapiens, UniProt P50548 1-548); settings: protein: recombinant; tags: N-terminal GST; dsDNA, one strand shown
# T6 sequence: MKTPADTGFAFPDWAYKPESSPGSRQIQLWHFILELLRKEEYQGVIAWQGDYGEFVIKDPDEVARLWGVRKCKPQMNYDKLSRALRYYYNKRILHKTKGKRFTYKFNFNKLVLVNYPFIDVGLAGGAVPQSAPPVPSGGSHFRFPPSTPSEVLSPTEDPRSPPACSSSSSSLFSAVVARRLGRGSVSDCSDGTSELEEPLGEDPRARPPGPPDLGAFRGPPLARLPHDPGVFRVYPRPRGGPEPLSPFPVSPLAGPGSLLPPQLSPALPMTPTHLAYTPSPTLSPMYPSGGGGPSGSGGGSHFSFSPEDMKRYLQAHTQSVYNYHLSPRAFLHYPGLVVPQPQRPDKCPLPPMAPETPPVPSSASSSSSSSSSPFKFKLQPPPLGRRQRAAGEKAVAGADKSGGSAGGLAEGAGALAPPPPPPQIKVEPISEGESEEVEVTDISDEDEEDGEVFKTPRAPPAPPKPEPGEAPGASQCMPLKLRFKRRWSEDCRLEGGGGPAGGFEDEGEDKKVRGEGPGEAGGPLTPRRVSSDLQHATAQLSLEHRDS
# Method in brief: as §1
# ETV3L = biological target: T7, ETV3L (Homo sapiens, UniProt Q6ZN32 1-361); settings: protein: recombinant; tags: N-terminal GST; dsDNA, one strand shown
# T7 sequence: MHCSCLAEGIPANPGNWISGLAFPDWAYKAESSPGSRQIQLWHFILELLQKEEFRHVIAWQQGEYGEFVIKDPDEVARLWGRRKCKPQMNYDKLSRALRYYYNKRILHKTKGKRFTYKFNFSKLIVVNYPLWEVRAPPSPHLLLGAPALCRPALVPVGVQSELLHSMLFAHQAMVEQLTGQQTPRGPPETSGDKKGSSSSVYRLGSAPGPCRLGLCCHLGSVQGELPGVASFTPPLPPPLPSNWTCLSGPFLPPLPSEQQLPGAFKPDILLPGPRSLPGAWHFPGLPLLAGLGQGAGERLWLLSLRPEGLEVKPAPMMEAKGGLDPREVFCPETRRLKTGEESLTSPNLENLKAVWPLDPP
# Method in brief: as §1
# ETS2 = biological target: T8, ETS2 (Homo sapiens, UniProt P15036 1-469); settings: protein: recombinant; tags: N-terminal GST; dsDNA, one strand shown
# T8 sequence: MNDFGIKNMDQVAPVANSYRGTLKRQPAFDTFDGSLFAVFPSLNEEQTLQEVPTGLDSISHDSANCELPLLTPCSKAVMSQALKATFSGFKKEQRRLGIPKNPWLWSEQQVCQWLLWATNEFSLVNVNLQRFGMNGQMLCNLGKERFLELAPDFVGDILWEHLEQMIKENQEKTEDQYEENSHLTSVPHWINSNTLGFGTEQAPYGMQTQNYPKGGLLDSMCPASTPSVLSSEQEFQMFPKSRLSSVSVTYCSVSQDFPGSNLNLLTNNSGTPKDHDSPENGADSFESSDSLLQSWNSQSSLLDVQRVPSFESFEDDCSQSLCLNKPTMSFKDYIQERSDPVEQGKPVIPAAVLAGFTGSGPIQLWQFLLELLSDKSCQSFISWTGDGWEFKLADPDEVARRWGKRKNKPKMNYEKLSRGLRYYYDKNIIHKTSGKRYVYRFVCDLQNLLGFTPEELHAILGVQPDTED
# Method in brief: as §1
# SPDEF = biological target: T9, SPDEF (Homo sapiens, UniProt O95238 1-335); settings: protein: recombinant; tags: N-terminal GST; dsDNA, one strand shown
# T9 sequence: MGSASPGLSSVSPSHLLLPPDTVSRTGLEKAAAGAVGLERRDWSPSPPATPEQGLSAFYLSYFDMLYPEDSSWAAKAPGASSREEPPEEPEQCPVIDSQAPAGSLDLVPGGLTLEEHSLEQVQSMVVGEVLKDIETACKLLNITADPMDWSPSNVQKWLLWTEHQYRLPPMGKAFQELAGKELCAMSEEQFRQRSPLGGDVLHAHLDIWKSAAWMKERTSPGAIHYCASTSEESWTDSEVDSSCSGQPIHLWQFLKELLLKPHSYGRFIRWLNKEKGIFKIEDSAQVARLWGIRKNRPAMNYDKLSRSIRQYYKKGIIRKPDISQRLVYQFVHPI
# Method in brief: as §1
# ETV7 = biological target: T10, ETV7 (Homo sapiens, UniProt Q9Y603 1-341); settings: protein: recombinant; tags: N-terminal GST; dsDNA, one strand shown
# T10 sequence: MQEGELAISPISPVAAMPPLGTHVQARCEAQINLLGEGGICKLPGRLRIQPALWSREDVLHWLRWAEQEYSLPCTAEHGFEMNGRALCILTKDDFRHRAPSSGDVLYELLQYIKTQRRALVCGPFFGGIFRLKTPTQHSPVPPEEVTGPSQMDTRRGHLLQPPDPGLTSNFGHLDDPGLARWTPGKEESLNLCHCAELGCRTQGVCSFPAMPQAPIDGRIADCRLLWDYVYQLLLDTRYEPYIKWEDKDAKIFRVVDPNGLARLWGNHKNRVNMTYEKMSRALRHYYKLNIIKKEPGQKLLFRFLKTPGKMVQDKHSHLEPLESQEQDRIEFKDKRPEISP
# Method in brief: as §1
# ELF5 = biological target: T11, ELF5 (Homo sapiens, UniProt Q9UKW6-2 1-255); settings: protein: recombinant; tags: N-terminal GST; dsDNA, one strand shown
# T11 sequence: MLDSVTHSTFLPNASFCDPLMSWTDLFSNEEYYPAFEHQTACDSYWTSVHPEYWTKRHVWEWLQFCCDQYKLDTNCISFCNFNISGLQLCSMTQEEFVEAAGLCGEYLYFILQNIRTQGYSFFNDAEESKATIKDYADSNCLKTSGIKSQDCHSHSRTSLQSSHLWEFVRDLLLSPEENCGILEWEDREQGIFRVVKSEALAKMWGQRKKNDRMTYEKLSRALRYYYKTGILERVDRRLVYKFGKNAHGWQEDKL
# Method in brief: as §1
# ETV3 = biological target: T12, ETV3 (Homo sapiens, UniProt P41162-2 1-143); settings: protein: recombinant; tags: N-terminal GST; dsDNA, one strand shown
# T12 sequence: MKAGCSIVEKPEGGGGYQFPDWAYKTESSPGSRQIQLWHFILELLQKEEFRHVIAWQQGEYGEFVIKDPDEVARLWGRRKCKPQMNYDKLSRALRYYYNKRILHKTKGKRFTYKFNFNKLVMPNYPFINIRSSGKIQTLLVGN
# Method in brief: as §1
# ETV6 = ETV6 (Homo sapiens, UniProt P41212 1-452); settings: protein: recombinant; tags: N-terminal GST; dsDNA, one strand shown
# Chain of ETV6 (P41212 whole entry): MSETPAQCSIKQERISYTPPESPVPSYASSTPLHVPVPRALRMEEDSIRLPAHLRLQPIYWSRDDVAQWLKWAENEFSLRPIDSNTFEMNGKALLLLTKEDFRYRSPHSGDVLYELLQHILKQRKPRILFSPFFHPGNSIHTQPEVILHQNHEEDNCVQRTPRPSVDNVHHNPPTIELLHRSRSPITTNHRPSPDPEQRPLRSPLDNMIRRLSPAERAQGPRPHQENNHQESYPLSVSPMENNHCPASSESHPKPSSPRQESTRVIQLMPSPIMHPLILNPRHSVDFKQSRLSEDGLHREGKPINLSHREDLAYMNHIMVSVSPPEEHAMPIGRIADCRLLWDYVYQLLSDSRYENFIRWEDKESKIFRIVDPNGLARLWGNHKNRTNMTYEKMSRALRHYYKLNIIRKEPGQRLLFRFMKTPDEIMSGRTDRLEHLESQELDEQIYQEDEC
# Method in brief: as §1
sequence,measurement,setting,value
AAGTTA,binding signal,FEV,"1.15 fold enrichment (6-mer frequency, TF over GST control)"
same,binding signal,ETV5,"1.26 fold enrichment (6-mer frequency, TF over GST control)"
same,binding signal,HSF1,"1.09 fold enrichment (6-mer frequency, TF over GST control)"
same,binding signal,SPIC,"1.27 fold enrichment (6-mer frequency, TF over GST control)"
same,binding signal,ELF4,"1.28 fold enrichment (6-mer frequency, TF over GST control)"
same,binding signal,ELK4,"1.19 fold enrichment (6-mer frequency, TF over GST control)"
same,binding signal,ETV2,"1.27 fold enrichment (6-mer frequency, TF over GST control)"
same,binding signal,ELF3,"1.15 fold enrichment (6-mer frequency, TF over GST control)"
same,binding signal,CRX,"1.26 fold enrichment (6-mer frequency, TF over GST control)"
same,binding signal,ETV1,"1.23 fold enrichment (6-mer frequency, TF over GST control)"
same,binding signal,ERF,"1.24 fold enrichment (6-mer frequency, TF over GST control)"
same,binding signal,ETV3L,"1.18 fold enrichment (6-mer frequency, TF over GST control)"
same,binding signal,ETS2,"1.24 fold enrichment (6-mer frequency, TF over GST control)"
same,binding signal,SPDEF,"1.08 fold enrichment (6-mer frequency, TF over GST control)"
same,binding signal,ETV7,"1.21 fold enrichment (6-mer frequency, TF over GST control)"
same,binding signal,ELF5,"1.21 fold enrichment (6-mer frequency, TF over GST control)"
same,binding signal,ETV3,"1.19 fold enrichment (6-mer frequency, TF over GST control)"
same,binding signal,ETV6,"1.3 fold enrichment (6-mer frequency, TF over GST control)"
